Results as given in paper PMC7862700, “An all-to-all approach to the identification of sequence-specific readers for epigenetic DNA modifications on cytosine”.

Key:
Assay in all cases: DAPPL (digital affinity profiling via proximity ligation, sequencing); 10 mM Tris-HCl pH 7.5, 50 mM NaCl, 1 mM DTT, 4% glycerol, room temperature, 30 min; GST-TFs on glutathione beads, 16-mer random dsDNA library, 0.1% formaldehyde crosslink after washing; high values mean tight binding
Details in all cases: protein: recombinant; tags: N-terminal GST; dsDNA, one strand shown
[1] = molecular target: T1, FLI1 (Homo sapiens, UniProt Q01543 1-452)
T1 sequence: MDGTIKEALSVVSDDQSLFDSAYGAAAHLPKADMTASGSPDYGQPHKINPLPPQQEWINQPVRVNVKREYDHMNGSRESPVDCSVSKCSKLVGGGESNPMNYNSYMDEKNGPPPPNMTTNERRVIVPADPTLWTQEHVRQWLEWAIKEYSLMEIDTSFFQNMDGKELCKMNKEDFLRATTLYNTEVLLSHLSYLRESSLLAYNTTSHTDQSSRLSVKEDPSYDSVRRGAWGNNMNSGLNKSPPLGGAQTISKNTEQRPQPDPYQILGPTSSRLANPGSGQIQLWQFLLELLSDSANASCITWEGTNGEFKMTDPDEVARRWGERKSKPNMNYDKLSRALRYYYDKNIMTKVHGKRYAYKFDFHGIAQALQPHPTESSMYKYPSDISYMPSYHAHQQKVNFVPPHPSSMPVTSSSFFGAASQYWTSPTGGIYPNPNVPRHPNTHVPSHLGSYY
Outline: (§1)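 Human transcription factors fused to GST were expressed in yeast, captured on glutathione beads, given DNA barcodes and pooled with a GST-only negative control. Pools were incubated with 200 nmole of a 16-mer random double-stranded DNA library in Tris/NaCl/DTT/glycerol buffer at room temperature for 30 min. They were then washed, crosslinked with 0.1% formaldehyde, proximity-ligated (BsaI/T4 ligase, 1 h, 37 °C), PCR-amplified and sequenced on an Illumina NextSeq500. Binding signal is each 6-mer's read frequency for a factor divided by its frequency for the GST control.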

[2] = molecular target: T2, ELK1 (Homo sapiens, UniProt P19419 1-428)
T2 sequence: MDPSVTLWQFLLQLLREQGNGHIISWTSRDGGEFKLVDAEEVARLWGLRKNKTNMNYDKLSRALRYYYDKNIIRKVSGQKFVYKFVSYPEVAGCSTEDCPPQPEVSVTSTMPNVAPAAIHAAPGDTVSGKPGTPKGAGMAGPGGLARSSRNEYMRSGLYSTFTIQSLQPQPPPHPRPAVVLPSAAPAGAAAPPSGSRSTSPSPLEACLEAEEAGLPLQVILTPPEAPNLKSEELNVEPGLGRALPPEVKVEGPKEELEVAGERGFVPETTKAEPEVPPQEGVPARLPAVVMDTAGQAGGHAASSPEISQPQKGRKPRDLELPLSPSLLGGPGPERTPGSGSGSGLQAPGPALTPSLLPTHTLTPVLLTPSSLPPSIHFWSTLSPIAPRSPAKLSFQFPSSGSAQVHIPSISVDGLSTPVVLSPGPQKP
Outline: as §1

[3] = molecular target: T3, GABPA (Homo sapiens, UniProt Q06546 1-454)
T3 sequence: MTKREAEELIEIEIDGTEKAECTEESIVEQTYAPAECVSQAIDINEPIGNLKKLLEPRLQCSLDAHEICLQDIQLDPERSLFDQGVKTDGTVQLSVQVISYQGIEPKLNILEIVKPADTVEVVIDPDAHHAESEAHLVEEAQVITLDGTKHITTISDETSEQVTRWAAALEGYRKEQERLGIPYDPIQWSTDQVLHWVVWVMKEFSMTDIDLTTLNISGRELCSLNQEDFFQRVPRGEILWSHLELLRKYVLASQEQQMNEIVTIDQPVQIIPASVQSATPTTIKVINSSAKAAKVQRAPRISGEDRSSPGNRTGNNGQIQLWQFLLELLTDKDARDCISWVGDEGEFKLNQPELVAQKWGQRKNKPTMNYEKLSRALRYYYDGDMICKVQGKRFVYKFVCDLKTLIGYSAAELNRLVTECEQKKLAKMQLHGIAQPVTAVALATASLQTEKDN
Outline: as §1

[4] = molecular target: T4, ERG (Homo sapiens, UniProt P11308 1-479)
T4 sequence: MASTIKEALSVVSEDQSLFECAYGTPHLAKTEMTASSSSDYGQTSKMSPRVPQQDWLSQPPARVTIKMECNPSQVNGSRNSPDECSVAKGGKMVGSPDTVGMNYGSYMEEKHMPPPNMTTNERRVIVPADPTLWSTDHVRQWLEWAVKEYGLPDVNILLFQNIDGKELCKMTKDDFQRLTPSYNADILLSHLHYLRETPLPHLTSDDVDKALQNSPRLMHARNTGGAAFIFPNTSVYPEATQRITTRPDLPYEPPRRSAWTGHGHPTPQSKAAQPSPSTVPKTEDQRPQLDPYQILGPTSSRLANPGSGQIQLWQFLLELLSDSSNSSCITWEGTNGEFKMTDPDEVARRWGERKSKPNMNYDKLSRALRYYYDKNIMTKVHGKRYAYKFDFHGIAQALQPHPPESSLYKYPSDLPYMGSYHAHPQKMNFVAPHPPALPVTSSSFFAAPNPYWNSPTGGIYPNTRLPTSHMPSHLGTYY
Outline: as §1

[5] = molecular target: ELF1 (Homo sapiens, UniProt P32519 1-619)
Outline: as §1

[6] = molecular target: T5, EHF (Homo sapiens, UniProt Q9NZC4 1-300)
T5 sequence: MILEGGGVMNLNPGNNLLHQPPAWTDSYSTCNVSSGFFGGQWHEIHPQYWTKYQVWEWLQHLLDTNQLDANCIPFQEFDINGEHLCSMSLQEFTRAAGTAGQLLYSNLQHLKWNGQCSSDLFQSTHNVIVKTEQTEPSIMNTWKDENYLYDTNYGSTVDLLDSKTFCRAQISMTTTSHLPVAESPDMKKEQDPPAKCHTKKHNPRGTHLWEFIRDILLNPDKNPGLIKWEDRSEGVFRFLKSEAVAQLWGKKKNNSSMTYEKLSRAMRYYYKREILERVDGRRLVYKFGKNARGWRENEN
Outline: as §1

[7] = molecular target: SPI1 (Homo sapiens, UniProt P17947 1-270)
Outline: as §1

[8] = molecular target: SPIB (Homo sapiens, UniProt Q01892 1-262)
Outline: as §1

[9] = molecular target: T6, ELK3 (Homo sapiens, UniProt P41970 1-407)
T6 sequence: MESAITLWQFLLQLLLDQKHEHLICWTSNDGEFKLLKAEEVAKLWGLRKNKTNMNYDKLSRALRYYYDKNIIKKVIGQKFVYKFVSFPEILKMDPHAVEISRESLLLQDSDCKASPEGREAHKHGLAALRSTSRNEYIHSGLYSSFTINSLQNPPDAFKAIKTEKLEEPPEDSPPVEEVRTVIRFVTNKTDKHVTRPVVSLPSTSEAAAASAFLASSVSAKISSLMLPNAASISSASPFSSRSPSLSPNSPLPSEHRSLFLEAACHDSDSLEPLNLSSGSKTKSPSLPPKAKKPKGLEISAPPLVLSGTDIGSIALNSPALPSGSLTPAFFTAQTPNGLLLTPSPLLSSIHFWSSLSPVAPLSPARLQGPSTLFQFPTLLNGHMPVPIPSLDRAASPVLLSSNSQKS
Outline: as §1

ELF1, sequence (P32519 whole entry): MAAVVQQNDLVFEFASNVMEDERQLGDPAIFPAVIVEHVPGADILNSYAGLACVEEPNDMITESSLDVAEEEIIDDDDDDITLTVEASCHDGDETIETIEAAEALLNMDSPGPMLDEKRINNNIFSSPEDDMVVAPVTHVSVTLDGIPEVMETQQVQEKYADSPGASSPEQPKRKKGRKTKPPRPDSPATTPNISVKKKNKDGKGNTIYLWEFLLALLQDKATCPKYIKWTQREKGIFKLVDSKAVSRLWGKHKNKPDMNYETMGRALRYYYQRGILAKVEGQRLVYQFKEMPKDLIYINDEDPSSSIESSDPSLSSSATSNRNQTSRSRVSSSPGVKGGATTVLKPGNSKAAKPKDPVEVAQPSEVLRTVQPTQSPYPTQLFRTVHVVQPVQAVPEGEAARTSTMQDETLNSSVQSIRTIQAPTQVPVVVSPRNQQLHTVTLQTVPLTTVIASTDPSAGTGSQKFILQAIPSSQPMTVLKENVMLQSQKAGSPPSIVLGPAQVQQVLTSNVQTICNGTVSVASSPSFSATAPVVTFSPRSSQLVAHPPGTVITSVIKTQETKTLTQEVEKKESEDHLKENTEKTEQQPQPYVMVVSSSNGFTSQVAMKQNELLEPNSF
SPIB, sequence (Q01892 whole entry): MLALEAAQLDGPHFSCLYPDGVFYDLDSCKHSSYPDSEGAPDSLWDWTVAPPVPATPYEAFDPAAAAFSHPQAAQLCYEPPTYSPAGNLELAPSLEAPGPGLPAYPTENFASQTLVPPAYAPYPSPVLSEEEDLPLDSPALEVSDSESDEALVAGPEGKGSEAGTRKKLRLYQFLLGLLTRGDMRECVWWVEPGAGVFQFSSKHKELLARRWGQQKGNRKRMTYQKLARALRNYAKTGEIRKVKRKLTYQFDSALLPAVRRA

ACTCCG
binding signal [1]: 1.48 fold enrichment (6-mer frequency, TF over GST control)
binding signal [2]: 1.5 fold enrichment (6-mer frequency, TF over GST control)
binding signal [3]: 1.58 fold enrichment (6-mer frequency, TF over GST control)
binding signal [4]: 1.43 fold enrichment (6-mer frequency, TF over GST control)
binding signal [5]: 1.48 fold enrichment (6-mer frequency, TF over GST control)
binding signal [6]: 1.42 fold enrichment (6-mer frequency, TF over GST control)
binding signal [7]: 1.45 fold enrichment (6-mer frequency, TF over GST control)
binding signal [8]: 1.44 fold enrichment (6-mer frequency, TF over GST control)
binding signal [9]: 1.56 fold enrichment (6-mer frequency, TF over GST control)
